# Test results taken from the supplement of paper PMC8728848.
# Only a selection was taken, and the strongest signals are over-represented in it overall.
# B1: GNL (Galanthus nivalis) (protein)
# chain: MGHHHHHHHHYGTLENGHWLMVGMSIFSKDRTVELRMQDDGKLAIYYNDHCAWQSTAQQVNNAKGAVMQGDGNFCIYDKNGKATWHTNTAAPSGDSHTFVSVQDDGNLVLYKNNGATPIWSSKSNK
# Tests used:
# Assay in all cases: glycan array binding signal (z-score within array); higher = stronger binding
# Conditions in all cases: glycan notation: IUPAC condensed, linker removed
# [1] = molecular target: Fuc(a1-2)Gal(b1-4)GlcNAc(b1-2)Man
# Method in brief: (§1)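 The Consortium for Functional Glycomics database supplied 3228 glycan arrays, of which those lacking an available protein sequence were dropped. The binding signal, a within-array Z-score, was averaged across arrays of the same protein sequence and across linkers. Negative scores can be read as non-binding.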
# [2] = molecular target: Fuc(a1-2)[Gal(a1-3)]Gal(b1-3)GalNAc(b1-3)Gal(a1-4)Gal(b1-4)Glc
# Method in brief: as §1
# [3] = molecular target: Fuc(a1-2)[GalNAc(a1-3)]Gal(b1-4)GlcNAc(b1-2)Man(a1-3)[Fuc(a1-2)[GalNAc(a1-3)]Gal(b1-4)GlcNAc(b1-2)Man(a1-6)]Man(b1-4)GlcNAc(b1-4)[Fuc(a1-6)]GlcNAc
# Method in brief: as §1
# [4] = molecular target: Fuc(a1-3)[Gal3S(b1-4)]Glc
# Method in brief: as §1
# [5] = molecular target: Fuc(a1-3)[GalNAc(b1-4)]GlcNAc6S
# Method in brief: as §1
# Fuc(b1-3)GlcNAc = molecular target: Fuc(b1-3)GlcNAc
# Method in brief: as §1
# [6] = molecular target: Gal(a1-3)Gal(b1-4)GlcNAc(b1-2)Man(a1-3)[Gal(a1-3)Gal(b1-4)GlcNAc(b1-2)Man(a1-6)]Man(b1-4)GlcNAc(b1-4)GlcNAc
# Method in brief: as §1
# [7] = molecular target: Gal(a1-3)Gal(b1-4)[Fuc(a1-3)]GlcNAc(b1-2)Man(a1-3)[Gal(a1-3)Gal(b1-4)[Fuc(a1-3)]GlcNAc(b1-2)Man(a1-6)]Man(b1-4)GlcNAc(b1-4)GlcNAc
# Method in brief: as §1
# [8] = molecular target: Gal(a1-4)Gal(b1-3)GlcNAc(b1-2)Man(a1-3)[Gal(a1-4)Gal(b1-3)GlcNAc(b1-2)Man(a1-6)]Man(b1-4)GlcNAc(b1-4)GlcNAc
# Method in brief: as §1
# [9] = molecular target: Gal(a1-4)Gal(b1-4)GlcNAc(b1-2)Man(a1-3)[Gal(a1-4)Gal(b1-4)GlcNAc(b1-2)Man(a1-6)]Man(b1-4)GlcNAc(b1-4)GlcNAc
# Method in brief: as §1
# Gal(b1-3)GalNAc = molecular target: Gal(b1-3)GalNAc
# Method in brief: as §1
# [10] = molecular target: Gal(b1-3)GalNAc(b1-4)Gal(b1-4)Glc
# Method in brief: as §1
# [11] = molecular target: Gal(b1-3)GlcNAc(a1-3)Gal(b1-4)GlcNAc
# Method in brief: as §1
# Gal(b1-3)GlcNAc(b1-2)Man = molecular target: Gal(b1-3)GlcNAc(b1-2)Man
# Method in brief: as §1
# [12] = molecular target: Gal(b1-3)GlcNAc(b1-2)Man(a1-3)[Gal(b1-3)GlcNAc(b1-2)Man(a1-6)]Man(b1-4)GlcNAc(b1-4)GlcNAc
# Method in brief: as §1
# [13] = molecular target: Gal(b1-3)GlcNAc(b1-3)Gal(b1-3)GlcNAc
# Method in brief: as §1
# [14] = molecular target: Gal(b1-4)GalNAc(a1-3)[Fuc(a1-2)]Gal(b1-4)GlcNAc
# Method in brief: as §1
# [15] = molecular target: Gal(b1-4)GlcNAc(b1-2)Man(a1-3)[Gal(b1-4)GlcNAc(b1-2)Man(a1-6)]Man(b1-4)GlcNAc(b1-4)GlcNAc
# Method in brief: as §1
# [16] = molecular target: Gal(b1-4)GlcNAc(b1-2)Man(a1-3)[GlcNAc(b1-2)Man(a1-6)]Man(b1-4)GlcNAc(b1-4)GlcNAc
# Method in brief: as §1
# [17] = molecular target: Gal(b1-4)GlcNAc(b1-2)Man(a1-3)[Man(a1-6)]Man(b1-4)GlcNAc(b1-4)GlcNAc
# Method in brief: as §1
# [18] = molecular target: Gal(b1-4)GlcNAc(b1-2)Man(a1-6)[GlcNAc(b1-2)Man(a1-3)]Man(b1-4)GlcNAc(b1-4)GlcNAc
# Method in brief: as §1
# [19] = molecular target: Gal(b1-4)GlcNAc(b1-3)Gal(b1-4)GlcNAc(b1-2)[Gal(b1-4)GlcNAc(b1-3)Gal(b1-4)GlcNAc(b1-6)]Man(a1-6)[Gal(b1-4)GlcNAc(b1-3)Gal(b1-4)GlcNAc(b1-2)Man(a1-3)]Man(b1-4)GlcNAc(b1-4)[Fuc(a1-6)]GlcNAc
# Method in brief: as §1
# [20] = molecular target: Gal(b1-4)GlcNAc(b1-3)Gal(b1-4)GlcNAc(b1-3)[Gal(b1-4)GlcNAc(b1-3)Gal(b1-4)GlcNAc(b1-6)]GalNAc
# Method in brief: as §1
# Gal4S(b1-4)GlcNAc = molecular target: Gal4S(b1-4)GlcNAc
# Method in brief: as §1
# Gal6S(b1-4)Glc6S = molecular target: Gal6S(b1-4)Glc6S
# Method in brief: as §1
# GalNAc(a1-3)Gal = molecular target: GalNAc(a1-3)Gal
# Method in brief: as §1
# [21] = molecular target: GalNAc(a1-3)GalNAc(b1-3)Gal(a1-4)Gal(b1-4)Glc
# Method in brief: as §1
# [22] = molecular target: GalNAc(b1-4)GlcNAc(b1-2)Man(a1-3)[GalNAc(b1-4)GlcNAc(b1-2)Man(a1-6)]Man(b1-4)GlcNAc(b1-4)GlcNAc
# Method in brief: as §1
# GalNAc3S(b1-4)GlcNAc = molecular target: GalNAc3S(b1-4)GlcNAc
# Method in brief: as §1
# GalNAc6S(b1-4)GlcNAc = molecular target: GalNAc6S(b1-4)GlcNAc
# Method in brief: as §1
# [23] = molecular target: Glc(a1-6)Glc(a1-6)Glc(a1-6)Glc
# Method in brief: as §1
binder,measurement,setting,value
B1,glycan array binding signal (z-score),[1],-0.231
same,glycan array binding signal (z-score),[2],-0.172
same,glycan array binding signal (z-score),[3],-0.207
same,glycan array binding signal (z-score),[4],-0.237
same,glycan array binding signal (z-score),[5],-0.181
same,glycan array binding signal (z-score),Fuc(b1-3)GlcNAc,-0.156
same,glycan array binding signal (z-score),[6],3.44
same,glycan array binding signal (z-score),[7],-0.054
same,glycan array binding signal (z-score),[8],4.92
same,glycan array binding signal (z-score),[9],5.71
same,glycan array binding signal (z-score),Gal(b1-3)GalNAc,-0.233
same,glycan array binding signal (z-score),[10],-0.061
same,glycan array binding signal (z-score),[11],-0.174
same,glycan array binding signal (z-score),Gal(b1-3)GlcNAc(b1-2)Man,-0.16
same,glycan array binding signal (z-score),[12],4.54
same,glycan array binding signal (z-score),[13],-0.228
same,glycan array binding signal (z-score),[14],-0.257
same,glycan array binding signal (z-score),[15],4.76
same,glycan array binding signal (z-score),[16],3.92
same,glycan array binding signal (z-score),[17],10.9
same,glycan array binding signal (z-score),[18],7.59
same,glycan array binding signal (z-score),[19],-0.241
same,glycan array binding signal (z-score),[20],-0.222
same,glycan array binding signal (z-score),Gal4S(b1-4)GlcNAc,-0.212
same,glycan array binding signal (z-score),Gal6S(b1-4)Glc6S,-0.207
same,glycan array binding signal (z-score),GalNAc(a1-3)Gal,-0.25
same,glycan array binding signal (z-score),[21],-0.305
same,glycan array binding signal (z-score),[22],-0.248
same,glycan array binding signal (z-score),GalNAc3S(b1-4)GlcNAc,-0.219
same,glycan array binding signal (z-score),GalNAc6S(b1-4)GlcNAc,-0.21
same,glycan array binding signal (z-score),[23],-0.121
